# Reference: ChEMBL document CHEMBL1961873, “Compounds: GSK PKIS; Assays: Nanosyn kinase panel” (2012)
# Tests used:
# [1] = target: Tyrosine-protein kinase receptor UFO (Homo sapiens) (UniProt P30530); details: at 1 µM
# [2] = target: Tyrosine-protein kinase Blk (Homo sapiens) (UniProt P51451); details: at 0.1 µM
# [3] = target: Tyrosine-protein kinase Blk (Homo sapiens) (UniProt P51451); details: at 1 µM
# [4] = target: T1, Cytoplasmic tyrosine-protein kinase BMX (Homo sapiens) (UniProt P51813); details: at 0.1 µM
# T1 sequence (whole entry): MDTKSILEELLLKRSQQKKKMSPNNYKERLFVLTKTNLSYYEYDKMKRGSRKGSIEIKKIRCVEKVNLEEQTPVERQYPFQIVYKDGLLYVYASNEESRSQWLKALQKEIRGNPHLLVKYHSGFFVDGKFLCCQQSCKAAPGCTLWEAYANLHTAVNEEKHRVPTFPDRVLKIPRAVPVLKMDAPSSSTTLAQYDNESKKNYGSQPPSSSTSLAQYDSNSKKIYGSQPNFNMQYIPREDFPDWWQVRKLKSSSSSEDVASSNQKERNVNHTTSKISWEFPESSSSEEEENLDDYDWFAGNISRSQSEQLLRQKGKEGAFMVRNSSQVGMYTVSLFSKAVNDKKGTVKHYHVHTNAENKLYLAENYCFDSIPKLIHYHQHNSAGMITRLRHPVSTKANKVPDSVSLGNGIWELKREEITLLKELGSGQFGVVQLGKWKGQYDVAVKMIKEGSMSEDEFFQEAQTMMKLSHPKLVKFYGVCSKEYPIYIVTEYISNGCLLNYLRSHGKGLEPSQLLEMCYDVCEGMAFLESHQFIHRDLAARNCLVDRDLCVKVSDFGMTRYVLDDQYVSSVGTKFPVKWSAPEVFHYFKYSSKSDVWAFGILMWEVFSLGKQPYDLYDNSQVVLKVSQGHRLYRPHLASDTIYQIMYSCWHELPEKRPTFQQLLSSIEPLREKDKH
# [5] = target: T1, Cytoplasmic tyrosine-protein kinase BMX (Homo sapiens); details: at 1 µM
# [6] = target: Protein-tyrosine kinase 6 (Homo sapiens) (UniProt Q13882); details: at 0.1 µM
# [7] = target: Protein-tyrosine kinase 6 (Homo sapiens) (UniProt Q13882); details: at 1 µM
# [8] = target: Tyrosine-protein kinase BTK (Homo sapiens) (UniProt Q06187); details: at 0.1 µM
# Chain of Tyrosine-protein kinase BTK (Homo sapiens) (Q06187 whole entry): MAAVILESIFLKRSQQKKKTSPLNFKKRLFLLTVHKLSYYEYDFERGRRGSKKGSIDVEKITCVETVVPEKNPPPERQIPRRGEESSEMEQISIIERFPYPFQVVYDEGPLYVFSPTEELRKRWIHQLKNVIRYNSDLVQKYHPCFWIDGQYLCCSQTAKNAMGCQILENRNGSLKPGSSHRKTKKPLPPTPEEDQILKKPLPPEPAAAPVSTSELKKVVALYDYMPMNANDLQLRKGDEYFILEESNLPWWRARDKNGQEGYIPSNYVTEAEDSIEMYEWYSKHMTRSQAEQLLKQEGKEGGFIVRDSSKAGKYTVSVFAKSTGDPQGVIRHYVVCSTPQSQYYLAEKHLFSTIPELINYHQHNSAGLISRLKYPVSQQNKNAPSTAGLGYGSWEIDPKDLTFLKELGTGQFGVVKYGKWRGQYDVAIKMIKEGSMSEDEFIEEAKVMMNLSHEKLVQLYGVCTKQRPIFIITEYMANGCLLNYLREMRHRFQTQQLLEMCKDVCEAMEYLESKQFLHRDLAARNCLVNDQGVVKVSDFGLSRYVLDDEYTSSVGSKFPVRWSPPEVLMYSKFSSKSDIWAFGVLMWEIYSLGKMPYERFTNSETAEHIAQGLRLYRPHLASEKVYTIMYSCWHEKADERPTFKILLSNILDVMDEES
# [9] = target: Tyrosine-protein kinase BTK (Homo sapiens) (UniProt Q06187); details: at 1 µM
# [10] = target: Tyrosine-protein kinase CSK (Homo sapiens) (UniProt P41240); details: at 0.1 µM
# Chain of Tyrosine-protein kinase CSK (Homo sapiens) (P41240 2-450 limits assumed): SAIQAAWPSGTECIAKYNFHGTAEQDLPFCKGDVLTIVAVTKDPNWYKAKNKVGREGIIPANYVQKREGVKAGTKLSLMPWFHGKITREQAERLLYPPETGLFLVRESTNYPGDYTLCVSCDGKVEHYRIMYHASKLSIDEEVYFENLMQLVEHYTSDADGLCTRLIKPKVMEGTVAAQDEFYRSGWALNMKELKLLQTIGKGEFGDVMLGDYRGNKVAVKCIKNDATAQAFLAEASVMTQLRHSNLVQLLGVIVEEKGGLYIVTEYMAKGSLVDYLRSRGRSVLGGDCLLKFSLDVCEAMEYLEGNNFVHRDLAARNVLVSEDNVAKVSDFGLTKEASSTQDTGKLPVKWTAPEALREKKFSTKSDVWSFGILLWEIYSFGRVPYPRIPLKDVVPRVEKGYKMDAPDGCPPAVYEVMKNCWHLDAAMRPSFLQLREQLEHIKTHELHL
# [11] = target: Tyrosine-protein kinase CSK (Homo sapiens) (UniProt P41240); details: at 1 µM
# [12] = target: T2, Discoidin domain-containing receptor 2 (Homo sapiens) (UniProt Q16832); details: at 0.1 µM
# T2 sequence (whole entry): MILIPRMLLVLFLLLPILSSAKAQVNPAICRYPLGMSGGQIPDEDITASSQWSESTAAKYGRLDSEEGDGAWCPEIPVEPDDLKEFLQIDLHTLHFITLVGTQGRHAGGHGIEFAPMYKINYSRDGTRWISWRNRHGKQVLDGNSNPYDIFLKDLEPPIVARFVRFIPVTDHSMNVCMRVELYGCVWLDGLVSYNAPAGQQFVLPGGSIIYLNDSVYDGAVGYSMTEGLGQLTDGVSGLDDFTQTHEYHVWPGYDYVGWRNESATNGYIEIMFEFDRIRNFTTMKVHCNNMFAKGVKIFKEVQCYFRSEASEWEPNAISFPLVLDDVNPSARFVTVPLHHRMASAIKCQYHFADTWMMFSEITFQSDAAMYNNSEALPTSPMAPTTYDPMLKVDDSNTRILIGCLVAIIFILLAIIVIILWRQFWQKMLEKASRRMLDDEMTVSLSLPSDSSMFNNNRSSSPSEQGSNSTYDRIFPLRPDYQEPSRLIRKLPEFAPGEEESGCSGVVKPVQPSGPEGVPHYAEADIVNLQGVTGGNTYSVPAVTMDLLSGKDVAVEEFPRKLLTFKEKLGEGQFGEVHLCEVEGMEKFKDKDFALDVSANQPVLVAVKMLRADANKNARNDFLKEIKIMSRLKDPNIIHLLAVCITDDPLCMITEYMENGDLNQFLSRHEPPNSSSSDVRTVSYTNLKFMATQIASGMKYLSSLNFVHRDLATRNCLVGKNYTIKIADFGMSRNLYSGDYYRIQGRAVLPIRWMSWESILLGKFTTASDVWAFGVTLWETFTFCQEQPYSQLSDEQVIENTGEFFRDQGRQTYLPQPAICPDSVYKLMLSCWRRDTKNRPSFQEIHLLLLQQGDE
# [13] = target: T2, Discoidin domain-containing receptor 2 (Homo sapiens); details: at 1 µM
# [14] = target: Epidermal growth factor receptor (Homo sapiens) (UniProt P00533); details: at 0.1 µM
# [15] = target: Epidermal growth factor receptor (Homo sapiens) (UniProt P00533); details: at 1 µM
# [16] = tested on: Epidermal growth factor receptor (Homo sapiens), P00533 [L858R]; details: at 0.1 µM
# Chain of Epidermal growth factor receptor (Homo sapiens), P00533 [L858R] (P00533 whole entry L858R): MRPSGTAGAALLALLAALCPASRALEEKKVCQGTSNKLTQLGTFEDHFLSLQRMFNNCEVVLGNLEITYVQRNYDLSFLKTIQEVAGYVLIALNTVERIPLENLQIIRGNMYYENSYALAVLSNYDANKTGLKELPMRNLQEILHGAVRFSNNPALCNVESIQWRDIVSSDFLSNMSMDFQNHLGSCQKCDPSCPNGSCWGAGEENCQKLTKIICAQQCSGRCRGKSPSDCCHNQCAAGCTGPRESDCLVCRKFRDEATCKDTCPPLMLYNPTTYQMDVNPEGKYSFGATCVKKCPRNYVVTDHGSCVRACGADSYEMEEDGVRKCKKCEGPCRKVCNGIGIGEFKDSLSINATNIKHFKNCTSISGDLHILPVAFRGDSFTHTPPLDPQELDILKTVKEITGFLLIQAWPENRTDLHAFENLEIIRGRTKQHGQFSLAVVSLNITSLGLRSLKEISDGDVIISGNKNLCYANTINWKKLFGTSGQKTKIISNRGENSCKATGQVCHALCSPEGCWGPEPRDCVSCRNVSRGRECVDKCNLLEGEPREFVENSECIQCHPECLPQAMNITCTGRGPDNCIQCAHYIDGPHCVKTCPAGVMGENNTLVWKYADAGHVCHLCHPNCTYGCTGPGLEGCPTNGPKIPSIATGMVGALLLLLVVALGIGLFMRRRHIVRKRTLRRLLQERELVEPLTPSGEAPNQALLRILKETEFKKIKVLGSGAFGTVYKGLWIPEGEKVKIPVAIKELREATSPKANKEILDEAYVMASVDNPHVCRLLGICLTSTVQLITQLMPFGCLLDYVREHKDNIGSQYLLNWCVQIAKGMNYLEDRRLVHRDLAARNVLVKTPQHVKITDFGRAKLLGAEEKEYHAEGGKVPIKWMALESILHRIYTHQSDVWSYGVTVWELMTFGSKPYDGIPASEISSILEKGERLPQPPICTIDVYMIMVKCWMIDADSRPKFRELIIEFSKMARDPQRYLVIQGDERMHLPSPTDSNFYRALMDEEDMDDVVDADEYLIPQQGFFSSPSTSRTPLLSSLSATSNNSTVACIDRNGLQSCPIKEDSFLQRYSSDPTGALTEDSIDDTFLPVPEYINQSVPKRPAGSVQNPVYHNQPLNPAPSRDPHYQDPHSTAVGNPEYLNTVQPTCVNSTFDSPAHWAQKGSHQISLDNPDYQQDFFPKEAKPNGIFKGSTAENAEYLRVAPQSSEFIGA
# [17] = tested on: Epidermal growth factor receptor (Homo sapiens), P00533 [L858R]; details: at 1 µM
# [18] = tested on: Epidermal growth factor receptor (Homo sapiens), P00533 [L861Q]; details: at 0.1 µM
# Chain of Epidermal growth factor receptor (Homo sapiens), P00533 [L861Q] (P00533 whole entry L861Q): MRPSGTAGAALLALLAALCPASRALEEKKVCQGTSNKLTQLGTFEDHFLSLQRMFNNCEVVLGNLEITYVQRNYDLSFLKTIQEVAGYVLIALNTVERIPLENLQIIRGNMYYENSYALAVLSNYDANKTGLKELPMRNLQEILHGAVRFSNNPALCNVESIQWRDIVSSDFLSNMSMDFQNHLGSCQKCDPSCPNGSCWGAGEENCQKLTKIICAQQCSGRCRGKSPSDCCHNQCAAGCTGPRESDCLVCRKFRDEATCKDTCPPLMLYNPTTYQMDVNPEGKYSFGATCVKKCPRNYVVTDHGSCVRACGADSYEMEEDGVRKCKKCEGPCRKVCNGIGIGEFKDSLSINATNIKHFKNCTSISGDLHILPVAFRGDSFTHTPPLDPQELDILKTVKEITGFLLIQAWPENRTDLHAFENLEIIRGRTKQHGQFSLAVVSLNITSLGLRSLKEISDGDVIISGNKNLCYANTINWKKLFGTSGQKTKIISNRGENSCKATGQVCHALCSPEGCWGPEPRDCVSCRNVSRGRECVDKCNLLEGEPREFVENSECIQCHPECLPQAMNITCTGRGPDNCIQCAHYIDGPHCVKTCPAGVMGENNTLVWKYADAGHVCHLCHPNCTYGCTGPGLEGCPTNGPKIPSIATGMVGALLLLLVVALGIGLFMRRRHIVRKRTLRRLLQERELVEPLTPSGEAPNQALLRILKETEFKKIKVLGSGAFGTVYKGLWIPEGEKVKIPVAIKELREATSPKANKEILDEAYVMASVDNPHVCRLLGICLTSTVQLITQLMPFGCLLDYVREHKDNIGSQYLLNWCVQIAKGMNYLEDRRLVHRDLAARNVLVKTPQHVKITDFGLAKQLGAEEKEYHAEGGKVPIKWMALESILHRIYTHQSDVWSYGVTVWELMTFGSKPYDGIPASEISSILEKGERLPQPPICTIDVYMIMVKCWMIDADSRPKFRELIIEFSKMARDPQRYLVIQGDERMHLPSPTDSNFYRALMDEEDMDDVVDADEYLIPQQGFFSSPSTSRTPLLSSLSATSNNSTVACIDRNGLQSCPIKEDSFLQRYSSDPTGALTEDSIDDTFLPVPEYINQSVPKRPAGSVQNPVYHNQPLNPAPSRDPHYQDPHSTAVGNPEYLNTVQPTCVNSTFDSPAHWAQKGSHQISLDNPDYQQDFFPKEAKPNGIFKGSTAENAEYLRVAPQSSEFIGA
# [19] = tested on: Epidermal growth factor receptor (Homo sapiens), P00533 [L861Q]; details: at 1 µM
# [20] = tested on: Epidermal growth factor receptor (Homo sapiens), P00533 [T790M]; details: at 0.1 µM
# Chain of Tyrosine-protein kinase Blk (Homo sapiens) (P51451 2-505 limits assumed): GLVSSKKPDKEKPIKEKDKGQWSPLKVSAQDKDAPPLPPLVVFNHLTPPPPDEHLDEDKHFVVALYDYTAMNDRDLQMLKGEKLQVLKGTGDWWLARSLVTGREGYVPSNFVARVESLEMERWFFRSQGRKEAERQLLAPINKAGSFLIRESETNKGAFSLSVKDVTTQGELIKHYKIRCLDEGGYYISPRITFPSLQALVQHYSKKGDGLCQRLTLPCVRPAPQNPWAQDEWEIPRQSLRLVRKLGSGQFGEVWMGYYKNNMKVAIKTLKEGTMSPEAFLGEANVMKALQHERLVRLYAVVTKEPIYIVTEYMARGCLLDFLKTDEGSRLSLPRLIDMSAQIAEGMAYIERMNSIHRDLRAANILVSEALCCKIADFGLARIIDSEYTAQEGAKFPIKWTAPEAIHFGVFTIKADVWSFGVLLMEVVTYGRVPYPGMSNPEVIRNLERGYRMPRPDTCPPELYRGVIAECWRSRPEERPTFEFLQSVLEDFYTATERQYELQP
# Chain of Tyrosine-protein kinase receptor UFO (Homo sapiens) (P30530 whole entry): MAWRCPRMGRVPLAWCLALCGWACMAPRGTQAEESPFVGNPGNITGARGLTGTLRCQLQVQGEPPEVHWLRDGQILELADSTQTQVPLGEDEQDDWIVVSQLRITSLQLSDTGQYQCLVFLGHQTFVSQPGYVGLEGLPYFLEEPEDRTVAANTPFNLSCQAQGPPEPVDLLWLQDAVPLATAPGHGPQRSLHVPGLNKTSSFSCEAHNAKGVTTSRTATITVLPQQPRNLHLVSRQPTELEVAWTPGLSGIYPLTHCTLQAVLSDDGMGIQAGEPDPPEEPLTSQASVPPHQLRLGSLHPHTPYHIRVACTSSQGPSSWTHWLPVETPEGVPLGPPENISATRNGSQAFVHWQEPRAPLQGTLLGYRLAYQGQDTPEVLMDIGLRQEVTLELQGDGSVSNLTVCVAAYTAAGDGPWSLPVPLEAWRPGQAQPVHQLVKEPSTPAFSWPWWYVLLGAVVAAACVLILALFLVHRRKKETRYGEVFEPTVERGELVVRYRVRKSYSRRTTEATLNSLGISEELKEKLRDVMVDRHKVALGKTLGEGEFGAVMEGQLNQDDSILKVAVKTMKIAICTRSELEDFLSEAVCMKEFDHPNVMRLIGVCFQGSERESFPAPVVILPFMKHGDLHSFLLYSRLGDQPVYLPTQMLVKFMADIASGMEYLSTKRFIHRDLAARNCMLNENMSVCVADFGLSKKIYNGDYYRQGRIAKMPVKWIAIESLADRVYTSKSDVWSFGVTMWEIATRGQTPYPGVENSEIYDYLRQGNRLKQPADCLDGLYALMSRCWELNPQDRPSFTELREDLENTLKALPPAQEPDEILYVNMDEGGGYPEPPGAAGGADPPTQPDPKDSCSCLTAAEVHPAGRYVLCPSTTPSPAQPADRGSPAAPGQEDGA
Compound,inhibition [1] [%],inhibition [2] [%],inhibition [3] [%],inhibition [4] [%],inhibition [5] [%],inhibition [6] [%],inhibition [7] [%],inhibition [8] [%],inhibition [9] [%],inhibition [10] [%],inhibition [11] [%],inhibition [12] [%],inhibition [13] [%],inhibition [14] [%],inhibition [15] [%],inhibition [16] [%],inhibition [17] [%],inhibition [18] [%],inhibition [19] [%],inhibition [20] [%]
Cc1ccc(-c2cc3c(NC(=O)C4CC4)ncnc3o2)cc1,-1.05,3.18,12.7,-1.26,7.57,4,8.16,0.73,1.92,2.33,2.78,0.26,1.45,3.75,8.67,3.53,2.75,2.3,4.69,1.98
c1ccc(-c2n[nH]cc2-c2ccnc(-c3ccc(OCCn4ccnc4)cc3)c2)nc1,-0.26,-0.32,1.78,-0.48,0.53,2.69,8.22,0.31,-1.64,1,1.94,0.36,1.9,0.25,5.66,1.97,24.5,-0.83,5.84,-1.24
N#Cc1ccc2c(-c3ccnc(NC4CC4)n3)c(-c3ccc(F)cc3)nn2c1,-4.53,-1.08,-3.55,1.17,2.56,-1.17,2.88,-0.25,-2.34,1.65,3.45,4.32,15.8,1.52,13.8,5.89,41.3,1.64,12.9,-0.38
CN(C)CCNC(=O)Nc1ccc(N(C)c2ccnc(Nc3ccc(CS(C)(=O)=O)cc3)n2)cc1,-0.6,2.78,9.64,3.74,10.5,4.92,5.13,2.45,3.65,3.68,1.47,0.92,9.89,1.32,3.79,3.58,3.5,2.9,2.38,3.69
Fc1cccc(COc2ccc(Nc3ncncc3C#Cc3ccccc3)cc2Cl)c1,-6.13,3.22,3.19,-2.36,5.09,6.04,7.36,1.18,0.79,2.79,6.87,1.28,1.92,23.9,72.5,3.93,21.7,16.6,30.2,3.89
CN(c1ccc(NC(=O)NCCN2CCOCC2)cc1)c1ccnc(Nc2ccc(CS(C)(=O)=O)cc2)n1,-4.88,2.89,8.61,0.59,22.6,2.66,8.9,1.05,2.3,3.59,13.1,24.3,76,-0.15,1.28,3.77,6.75,2.81,3.82,2.04
COc1cccc(-n2ncc3c(N/N=C/c4ccc(C(=O)NCCN(C)C)cc4)ncnc32)c1,40.9,18.1,73,9.47,46.3,9.98,53.4,1.25,1.98,3.74,22,7.86,41,16.7,56.4,63.6,90.6,23,68.7,0.59
